From PubChem BioAssay
Pol beta inh: qHTS Assay for Inhibitors of DNA Polymerase Beta. actives 1.3% (n = 340,000). Pol beta primer extension/strand displacement, fluorescence kinetic. AID 485314, 2010. P06746. Potency, µM (series often up to 114 µM), without a hit: at the highest dose activity change, negative = inhibition, hits mostly inhibitors; further: potency means the concentration at half of the fitted maximal effect; on the % scale 0 is the no-effect control and ±100 the full control effect
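Pol beta (10 nM) was preincubated with compound for 15 min at room temperature. The reaction was then started with 50 nM substrate and read immediately and after a further 10 min at room temperature.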
WRN helicase inh: qHTS for Inhibitors of WRN Helicase; Bifunctional 3'-5' exonuclease/ATP-dependent helicase WRN (Homo sapiens), Q14191; WRN helicase unwinding, fluorescent forked duplex, kinetic; Potency, µM (top dose mostly 114 µM), inactives show top-dose activity change, negative = inhibition, most hits filed as inhibitors; actives 0.46% (n = 360,000); further: potency means the concentration at half of the fitted maximal effect; on the % scale 0 is the no-effect control and ±100 the full control effect; nearly all actives have a fitted effect of over 55% in size
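Enzyme (20 nM final) and test compound sit together 15 min at room temperature before substrate addition. Substrate is a single-forked duplex oligonucleotide (100 nM) labelled with fluorophore and quencher, with 2 mM ATP; helicase unwinding raises red fluorescence, read kinetically.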
Pol kappa inh: qHTS for Inhibitors of Polymerase Kappa; DNA polymerase kappa (Homo sapiens), Q9UBT6; purified Pol kappa, fluorescent DNA synthesis assay, 10 min; Potency, µM (titrated, usually from 107 µM), for the others: at the top dose activity, negative = inhibition, most hits filed as inhibitors; actives 0.53% (n = 400,000); AID 588579, 2011; further: potency means the concentration at half of the fitted maximal effect; on the % scale 0 is the no-effect control and ±100 the full control effect
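Here, compound and 10 nM enzyme are combined for 15 min at room temperature; adding 50 nM substrate (final) starts DNA synthesis, tracked by fluorescence at 0 and 10 min against buffer-only wells.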
POLI inh: qHTS for Inhibitors of Polymerase Iota | Potency, µM (titrated, usually from 115 µM), for the others: top-dose activity, negative = inhibition, actives largely listed as inhibitors | AID 588590, 2011 | DNA polymerase iota (Homo sapiens), Q9UNA4 | actives 1% (n = 390,000) | Pol iota fluorescent replication assay, 10 min; further: potency means the concentration at half of the fitted maximal effect
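Pol iota at 10 nM preincubated 15 min with compounds at room temperature; reaction started with fluorescent substrate, 50 nM final. Fluorescence read kinetically at 0 and 10 min; buffer-only wells as negative control.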
PI5P4K alpha inh: qHTS for Inhibitors of phosphatidylinositol 5-phosphate 4-kinase (PI5P4K) | Phosphatidylinositol 5-phosphate 4-kinase type-2 alpha (Homo sapiens), P48426 | PI5P4Kalpha enzyme, ADP-Glo luminescence, 60 min; stronger effect = lower value | max response, % | actives 1.2% (n = 330,000) | AID 652105, 2013; active means max response of -50% or lower; inconclusive means between -30% and -50%; inactive means -30% or higher; further: value at the top dose of about 77 µM; on the % scale 0 is the no-effect control and ±100 the full control effect
Target sequence (P48426 whole entry, looked up): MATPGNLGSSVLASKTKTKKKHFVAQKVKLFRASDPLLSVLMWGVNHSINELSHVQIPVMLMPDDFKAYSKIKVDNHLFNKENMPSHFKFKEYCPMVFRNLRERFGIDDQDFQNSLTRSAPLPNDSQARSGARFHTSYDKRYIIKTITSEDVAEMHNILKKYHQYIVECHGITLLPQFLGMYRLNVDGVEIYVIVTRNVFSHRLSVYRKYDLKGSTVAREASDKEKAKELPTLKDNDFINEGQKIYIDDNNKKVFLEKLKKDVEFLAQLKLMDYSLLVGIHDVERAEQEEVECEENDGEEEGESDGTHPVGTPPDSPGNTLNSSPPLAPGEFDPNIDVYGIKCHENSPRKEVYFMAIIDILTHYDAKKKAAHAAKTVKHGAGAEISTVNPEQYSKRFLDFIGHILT
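Luminescence from ADP-Glo served as readout of PI5P4Kalpha activity in a qHTS format. Reaction: enzyme, substrate, compound, ATP at 5 microM final, 60 min at RT.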
POLH inh: qHTS for Inhibitors of Polymerase Eta. DNA polymerase eta (Homo sapiens), Q9Y253. recombinant Pol eta, fluorescent DNA replication assay. Potency, µM (top dose mostly 114 µM), without a hit: at the top dose activity change, negative = inhibition, most hits filed as inhibitors. actives 1.2% (n = 390,000). AID 588591, 2011; further: potency means the concentration at half of the fitted maximal effect; on the % scale 0 is the no-effect control and ±100 the full control effect
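Pol eta at 10 nM preincubated with compounds 15 min at room temperature; reaction started with fluorescent substrate (50 nM final) and read kinetically at 0 and 10 min.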
Numbers without * were called inactive; ? = inconclusive; · = no result shown; [ ] = remark or other dose. This is a sample that favours compounds with a hit; in the whole collection about 2.8% have one here. Unless noted, the call rests on the fitted dose curve; in most records, active means well fitted curve in the direction sought with a large enough effect; inconclusive means small, poorly fitted or top-dose-only effect, or another doubt; inactive means no such curve, though single readings can be large; an effect the other way counts as inactive or inconclusive.

SMILES | Pol beta inh | WRN helicase inh | Pol kappa inh | POLI inh | PI5P4K alpha inh | POLH inh
CCc1cc2c(=O)c(-c3nc4ccccc4n3C)coc2c(CN2CCCCC2C)c1O (centres undefined) | 28.2µM* | ? | -97.3% | 31.6µM* | -26.5 | ?
Cc1ccc(C(=O)O)cc1NC(=O)c1nsc2ccccc12 | 79.4µM* | · | -30.6% | ? | · | ·
CN1CCN(S(=O)(=O)c2ccc(NC(=S)NC(=O)c3ccc(Cl)cc3)cc2)CC1 | -3.5% | -31.4% | -26.2% | ? | -51.4* | ?
CCOC(=O)c1c(NC(=O)/C=C/C(=O)O)sc(C)c1-c1ccc(Cl)cc1 | -17.8% | -3.8%[11.6 µM] | 2.2% | ? | -16.4 | 79.4µM*
Cc1ccc(N=Cc2cccc(O)c2O)c(C)c1 | 10µM* | · | 20µM* | 3.55µM* | · | ·
Nc1c(-c2nc(-c3cccs3)no2)nnn1-c1cccc(F)c1 | 6.9% | · | 5.0% | 0.2% | · | -9.7%
N#C/C(=C\c1ccc[nH]1)C(=O)Nc1ccccc1[N+](=O)[O-] | -5.2% | -15.2% | ? | 70.8µM* | -65.0* | ?
COc1ccc(OC)c(-c2noc(N3CCN(c4ccc(C(C)=O)cc4)CC3)n2)c1 | 6.5% | · | -4.4% | 12.5% | · | -21.1%
COc1cc([N+](=O)[O-])ccc1-c1ccc(/C=C2\C(=O)ON=C2c2ccccc2)o1 | · | -35.3%[11.6 µM] | -28.4% | ? | -23.3 | 79.4µM*
COc1ccc(-n2nc(C(=O)Nc3cc(C)ccn3)c3c4ccccc4n(C)c3c2=O)cc1 | 66.1% | · | 9.6% | 4.9% | · | ·
O=C(N/N=C/c1cc(Br)c(Br)o1)C(O)c1ccccc1 (centres undefined) | 22.4µM* | ? | -39.2% | ? | -13.9 | 50.1µM*
Cc1ccc(C2(SCC(N)C(=O)O)c3ccccc3-c3ccccc32)cc1 (centres undefined) | · | -11.6% | ? | ? | -19.1 | 22.4µM*
CN(Cc1ccccc1)S(=O)(=O)c1ccc2[nH]c3c(c2c1)CCCCC3 | -19.5% | · | 0.9% | ? | · | -6.9%
COc1cccc(CNC(=O)Cn2c(=O)oc3cc(S(=O)(=O)N4CCCC4)ccc32)c1 | -7.1% | · | -14.2% | -6.6% | · | -10.8%
C1=Cc2ccccc2/C1=C(\Cc1ccncc1)Oc1ccncc1 | · | · | 9.8% | 2.8% | · | ·
C=CCNC(=O)Cc1ccc(S(=O)(=O)N2CCOCC2)s1 | · | -3.7% | -11.4% | 8.7% | -4.2 | -9.7%
CCOc1ccc(S(=O)(=O)Nc2cc(NS(=O)(=O)c3ccc(OCC)cc3)cc(C(=O)O)c2)cc1 | · | -22.7% | 79.4µM* | ? | -25.5 | 25.1µM*
Cc1cc(C)c(OCC(=O)N(Cc2cccc(F)c2)Cc2ccco2)c(C)c1 | 7.8% | · | -5.3% | ? | · | -20.2%
COc1ccc(-c2ccc(/C=C3/C(=N)N4C(C)=CSC4=NC3=O)o2)c([N+](=O)[O-])c1 | ? | ? | ? | 17.8µM* | -9.5 | ?
Nc1nnc(-c2cc3c(ccc4ccccc43)oc2=O)s1 | 22.4µM* | · | · | · | · | ·
O=C(/C=C/c1ccco1)NC(=S)Nc1cccc([N+](=O)[O-])c1 | 39.8µM* | ? | ? | ? | ? | 50.1µM*
O=c1c(Cl)c(N/N=C/c2ccc(Br)cc2)cnn1-c1ccccc1 | 17.8µM* | ? | ? | ? | -4.1 | ?
CC(C)(C)n1ncc2c(=O)n(Cc3ccc(C#N)c(F)c3)cnc21 | · | · | 6.2% | 10.5% | · | ·
COCc1c(Br)c(C)nc(OCC(=O)N/N=C/c2ccco2)c1C#N | 17.8µM* | -12.0% | -1.9%[60.1 µM] | ? | -13.1 | 20.2%
O=C(CSc1nc2ccccc2n1CCc1ccccc1)N1CCOCC1 | 1.1%[57.1 µM] | -7.7% | -14.4% | 0.4% | 1.7 | -20.5%
SMILES | Pol beta inh | WRN helicase inh | Pol kappa inh | POLI inh | PI5P4K alpha inh | POLH inh
O=S(=O)(O)c1cc(O)c2c(O)c(N=Nc3cc(Cl)ccc3O)c(S(=O)(=O)O)cc2c1 | 31.6µM* | 44.7µM* | 15.8µM* | 22.4µM* | -76.1* | 35.5µM*
Cc1ccc(NC(=O)Cn2c(=O)c3ccccc3n3nncc23)cc1 | 3.0% | · | -16.1% | 13.5% | · | -0.9%
COc1ccc(Br)c(C(=O)Nc2cc3c(cc2N2CCCCC2)n(C)c(=O)c(=O)n3C)c1 | 1.8% | · | -21.8% | 48.5% | · | -16.6%
CCOC(=O)Cc1[nH]nc2c1C(c1cccc(OC)c1OC)C(C#N)=C(N)O2 (centres undefined) | 0.6% | 1.2% | -8.0% | 11.3% | -0.9 | -5.6%
O=C(O)c1ccc(-n2c(O)c(C=C3N=c4ccccc4=N3)sc2=S)cc1 | 12.0% | -6.1%[11.6 µM] | ? | 2.24µM* | -4.4 | -23.0%
CC1(NC(=O)/C=C/c2nc3ccccc3s2)CCS(=O)(=O)C1 (centres undefined) | · | 3.6%[11.6 µM] | 79.4µM* | 39.8µM* | -55.9* | 50.1µM*
COc1ccc(N2CCN(C(=O)C3Cc4ccccc4N3C(C)=O)CC2)cc1 (centres undefined) | -3.8% | · | -11.4%[60.1 µM] | 17.3% | · | -13.0%
O=C1[C@H](Cc2ccccc2)NC/C=C\C[C@@H](c2ccc(Cl)cc2)N1Cc1ccccc1 | · | · | -0.7% | -4.9% | · | ·
COC(=O)C(C)Sc1n[nH]c(=S)s1 (centres undefined) | 16.1% | -1.4% | 8.7% | 12.9% | -71.7* | -20.5%
CC(=O)Nc1nonc1-c1nnc(SCC(=O)Nc2cc(C)cc(C)c2)n1-c1ccccc1 | -17.6% | · | -20.2% | 25.8% | · | -9.0%
CCCCOc1ccc(C(C)NC(=O)CN2C(=O)CSc3ccc(S(=O)(=O)N4CCOCC4)cc32)cc1 (centres undefined) | -24.6% | · | -6.7%[60.1 µM] | 10.8% | · | -24.1%
CC(NC(=O)c1ccc2c(c1)sc1nc(-c3ccccc3)cn12)C12CC3CC(CC(C3)C1)C2 (centres undefined) | -18.7% | · | -3.5% | -4.5% | · | -2.7%
O=C(O)CC(Sc1n[nH]c(=S)s1)C(=O)O (centres undefined) | 25.1µM* | 3.9% | -20.9% | ? | ? | 24.8%
C=CCSc1ncc(C(=O)OCC)c(N)n1 | 12.4% | -8.2% | -2.2% | -3.7% | 5.5 | 3.7%
OCc1ccc(O)c2ncccc12 | -1.8% | -1.2% | 2.3% | ? | -12.2 | -12.0%
Cc1cccc(/C=C/c2cccs2)n1 | · | · | -15.4% | 1.5% | · | ·
COc1ccc(CCNC(=O)c2ccc3c(c2)nc2n3CCOC2)cc1OC | 1.2% | · | -5.2%[60.1 µM] | 12.1% | · | -11.1%
CCC(=O)Nc1ccc(NC(=S)NC(=O)/C=C/c2ccccc2)cc1 | 10µM* | ? | -27.0% | ? | -6.0 | ?
COc1ccccc1Cn1c(SCC(=O)C(C)(C)C)nc2ccccc2c1=O | -14.3% | · | 2.1%[60.1 µM] | 32.9% | · | -18.8%
COc1cc(-c2noc(CSc3nc(-c4ccccc4)cc(=O)[nH]3)n2)cc(OC)c1OC | 9.6% | · | -2.6%[60.1 µM] | ? | · | 20.4%
